Reference: PubChem BioAssay
For part of these data: Potency and affinity values are given separately. The source made the active and inactive calls.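 How the source made its calls, unless noted: active means membrane potential signal rise above negative control mean plus 3 SD in both duplicates, also active in the earlier TRPC4 screen; inactive means the rest.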

Experiments:
[1] = test system: TRPC4 beta (transient receptor potential cation channel C4), mouse; experiment: TRPC4 cation channel opening, retest – cell-based, Fluo4 calcium, HEK293 TRPC4beta/mu-opioid, duplicates, 10 µM, confirmation (AID 2426;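 active means fluorescence ratio normalized to control raised more than 50% in primary screen plus both repeat runs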;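 on activation: percent rise of integrated ratio over buffer wells lacking compound which define 0%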); settings: Fluo4 calcium fluorescence, at 10 µM; hits give high values
[2] = test system: transient receptor potential cation channel C4 beta (TRPC4), mouse; experiment: TRPC4 cation channel opening, second retest – cell-based, second round, Fluo4, HEK293 TRPC4beta/mu-opioid, 1 µM, confirmation (AID 2461;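 active means primary screen active and over 50% activation in each of two duplicate runs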); settings: Fluo4 calcium fluorescence, at 1 µM; hits give high values
[3] = test system: TRPC4 (transient receptor potential cation channel C4 beta), mouse; experiment: potentiation of DAMGO EC20 TRPC4 response – cell-based, second round, Fluo-4, HEK293 TRPC4beta/mu-opioid, 1 µM, confirmation (AID 2554;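 active means primary screen hit whose fluorescence ratio, in both repeats, exceeds the weak agonist control mean by 3 SD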); settings: DAMGO EC20, Fluo-4 calcium flux, at 1 µM; hits give high values
[4] = test system: TRPC4 beta (transient receptor potential cation channel C4), mouse; experiment: potentiation of DAMGO EC20 TRPC4 response – cell-based, Fluo-4, HEK293 TRPC4beta/mu-opioid, confirmation (AID 2555;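 active means primary screen hit whose calcium fluorescence ratio, in both repeats, exceeds the weak agonist control mean by 3 SD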); settings: DAMGO EC20, Fluo-4 calcium flux, at 10 µM; hits give high values
[5] = biological target: Short transient receptor potential channel 4 (Mus musculus) (UniProt Q9QUQ5); experiment: blockers of DAMGO-evoked TRPC4 calcium flux – cell-based, Fluo4, HEK293 TRPC4beta/mu-opioid, confirmation (AID 2636;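 active means calcium signal cut by more than 3 SD below the full-agonist control yet still positive, in both repeats and the earlier primary screen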); settings: at 10 µM; hits give high values
[6] = biological target: Short transient receptor potential channel 4 (Mus musculus) (UniProt Q9QUQ5); experiment: blockers of DAMGO-evoked TRPC4 calcium flux – cell-based, second round, Fluo4, HEK293 TRPC4beta/mu-opioid, 1 µM, confirmation (AID 2637;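 active means calcium signal ratio cut to more than 3 SD under the fully stimulated control mean yet still positive, in both repeats and the primary screen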); settings: at 1 µM; hits give high values
[7] = biological target: Short transient receptor potential channel 4 (Mus musculus) (UniProt Q9QUQ5); experiment: calcium entry via TRPC4 opening agents – cell-based, HEK293 TRPC4/mu-opioid, Fluo-4 calcium, dose response (AID 434937;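 active means primary screen activator hit with a dose response curve and TRPC4 channel activation at any tested dose; inactive means no activation, no dose response, or not a primary hit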)
[8] = biological target: Short transient receptor potential channel 4 (Mus musculus) (UniProt Q9QUQ5); experiment: potentiation of DAMGO-evoked TRPC4 calcium signal – cell-based, HEK293 TRPC4/mu-opioid, Fluo-4 calcium, EC20 DAMGO, dose response (AID 434941;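 active means earlier screen potentiator hit that boosts the TRPC4 ion channel at some dose, with a dose response; inactive means no potentiation, no dose response, or not a prior hit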;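 further: calcium entry triggered by an EC20 dose of DAMGO at the co-expressed mu-opioid receptor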)
[9] = biological target: Short transient receptor potential channel 4 (Mus musculus) (UniProt Q9QUQ5); experiment: block of DAMGO-driven TRPC4 calcium entry – cell-based, HEK293 TRPC4/mu-opioid, Fluo-4 calcium, dose response (AID 434942;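 active means primary screen inhibitor hit that blocks the TRPC4 channel at some tested dose, yielding a dose curve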)
[10] = biological target: Short transient receptor potential channel 6 (Mus musculus) (UniProt Q61143); experiment: TRPC6 blockade by TRPC4 inhibitor hits – cell-based, HEK293, membrane potential dye, duplicate, selectivity assay for TRPC4 inhibitor project, confirmation (AID 434948;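 active means active in primary screen and both duplicates, each dropping signal beyond three positive-control SD with fluorescence still positive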); settings: HEK293 TRPC6, membrane potential dye fluorescence, at 10 µM, stimulated with maximal-effect acetylcholine; hits give high values
[11] = biological target: Short transient receptor potential channel 6 (Mus musculus) (UniProt Q61143); experiment: TRPC6 opening by TRPC4 activator hits – cell-based, HEK293, membrane potential dye, duplicate, selectivity assay for TRPC4 activator project, confirmation (AID 434950); settings: HEK293 TRPC6, membrane potential fluorescence, at 10 µM; activation: hits give high values; outcome: activation;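 on activation: 0% = buffer only wells and 100% = acetylcholine maximal-effect wells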
[12] = biological target: Short transient receptor potential channel 6 (Mus musculus) (UniProt Q61143); experiment: positive modulators of mouse TRPC6 channel – HEK293 cells, membrane potential dye, duplicate, selectivity assay for TRPC4 potentiator project, confirmation (AID 434952;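 active means compound raising the membrane signal above positive-control mean plus 3 SD in both repeats, and a primary screen hit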); settings: HEK293 TRPC6, membrane potential dye fluorescence, at 10 µM, maximal acetylcholine added after compound; hits give high values
[13] = biological target: Short transient receptor potential channel 4 (Mus musculus) (UniProt Q9QUQ5); experiment: calcium flux activators in TRPC4/5HT1a cells, counter-screen for TRPC4 activator project, cell-based, second counter screen, HEK293 TRPC4/5HT1a, Fluo-4 (AID 434977;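 active means calcium signal rise above buffer-control mean plus 5 SD in both duplicates, and also a hit in the primary screen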;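 on activation: plate controls were assay buffer for no effect and maximal serotonin response for full effect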); settings: Fluo-4 calcium flux, at 10 µM; hits give high values
[14] = serotonin-gated TRPC4 signal block – cell-based, second counter screen, HEK293 TRPC4/5HT1a, Fluo-4, counter-screen for TRPC4 inhibitor project, confirmation (AID 434978;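 active means primary screen active whose calcium signal fell more than 3 SD beyond the full-serotonin control mean in both duplicate plates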;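 on outcome: serotonin given first at submaximal then at maximal dose after compound preincubation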); settings: Fluo-4 calcium flux, at 10 µM, serotonin added to trigger calcium flux; hits give high values
[15] = test system: TRPC4 (mouse), co-expressed with 5HT1a in HEK293; experiment: enhancement of serotonin-evoked TRPC4 response – cell-based, second counter screen, HEK293 TRPC4/5HT1a, Fluo-4, counter-screen for TRPC4 potentiator project, confirmation (AID 434979;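 active means signal rise over 3 SD above mean of control wells given weak agonist, in both repeats and first screen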); settings: Fluo-4 calcium flux, at 10 µM, serotonin added at its EC20 dose; hits give high values
[16] = nonspecific calcium rise without TRPC4 – cell-based, HEK293 mu-opioid receptor line, counter-screen for TRPC4 activator project, confirmation (AID 449723;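 active means hit in primary screen, with calcium signal over 5 SD above buffer well mean in both duplicates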;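 further: counter screen cells carry the mu-opioid receptor alone and lack TRPC4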); settings: HEK293 mu-opioid cells, Fluo-4 calcium fluorescence, at 10 µM; hits give high values
[17] = nonspecific potentiation of DAMGO calcium response – cell-based, HEK293 mu-opioid receptor line, counter-screen for TRPC4 allosteric potentiator project, confirmation (AID 449724;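 active means calcium signal rise more than 3 SD above the low-dose agonist control mean, in both duplicate plates and the primary screen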); settings: HEK293 mu-opioid receptor cells, Fluo-4 calcium flux, at 10 µM, compound added before EC20 DAMGO stimulus; hits give high values

Sequence of Short transient receptor potential channel 4 (Mus musculus) (Q9QUQ5 whole entry, looked up): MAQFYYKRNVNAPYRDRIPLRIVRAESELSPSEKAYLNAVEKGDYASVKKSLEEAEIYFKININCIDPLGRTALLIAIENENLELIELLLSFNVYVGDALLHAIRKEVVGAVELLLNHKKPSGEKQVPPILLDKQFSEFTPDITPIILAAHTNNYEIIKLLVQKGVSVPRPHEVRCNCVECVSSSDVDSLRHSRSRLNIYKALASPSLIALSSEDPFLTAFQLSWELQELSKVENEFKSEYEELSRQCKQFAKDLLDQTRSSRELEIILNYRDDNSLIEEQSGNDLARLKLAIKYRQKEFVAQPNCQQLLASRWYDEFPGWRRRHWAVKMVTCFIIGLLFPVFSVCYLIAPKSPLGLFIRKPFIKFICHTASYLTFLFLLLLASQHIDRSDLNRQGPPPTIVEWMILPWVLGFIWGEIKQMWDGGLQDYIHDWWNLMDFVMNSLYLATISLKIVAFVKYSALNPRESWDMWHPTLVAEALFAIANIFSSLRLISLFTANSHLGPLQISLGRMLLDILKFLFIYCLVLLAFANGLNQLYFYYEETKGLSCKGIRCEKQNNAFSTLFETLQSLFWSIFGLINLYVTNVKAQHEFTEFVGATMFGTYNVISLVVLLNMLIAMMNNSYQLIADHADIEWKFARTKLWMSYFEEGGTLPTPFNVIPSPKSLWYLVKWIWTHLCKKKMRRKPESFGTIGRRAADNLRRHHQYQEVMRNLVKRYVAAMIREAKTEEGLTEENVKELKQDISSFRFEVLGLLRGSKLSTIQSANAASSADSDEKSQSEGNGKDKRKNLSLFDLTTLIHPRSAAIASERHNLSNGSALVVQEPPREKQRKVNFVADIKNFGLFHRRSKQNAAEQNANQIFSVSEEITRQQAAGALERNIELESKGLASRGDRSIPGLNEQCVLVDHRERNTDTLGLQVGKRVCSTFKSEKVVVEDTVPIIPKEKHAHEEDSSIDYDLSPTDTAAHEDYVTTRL
Sequence of Short transient receptor potential channel 6 (Mus musculus) (Q61143 whole entry, looked up): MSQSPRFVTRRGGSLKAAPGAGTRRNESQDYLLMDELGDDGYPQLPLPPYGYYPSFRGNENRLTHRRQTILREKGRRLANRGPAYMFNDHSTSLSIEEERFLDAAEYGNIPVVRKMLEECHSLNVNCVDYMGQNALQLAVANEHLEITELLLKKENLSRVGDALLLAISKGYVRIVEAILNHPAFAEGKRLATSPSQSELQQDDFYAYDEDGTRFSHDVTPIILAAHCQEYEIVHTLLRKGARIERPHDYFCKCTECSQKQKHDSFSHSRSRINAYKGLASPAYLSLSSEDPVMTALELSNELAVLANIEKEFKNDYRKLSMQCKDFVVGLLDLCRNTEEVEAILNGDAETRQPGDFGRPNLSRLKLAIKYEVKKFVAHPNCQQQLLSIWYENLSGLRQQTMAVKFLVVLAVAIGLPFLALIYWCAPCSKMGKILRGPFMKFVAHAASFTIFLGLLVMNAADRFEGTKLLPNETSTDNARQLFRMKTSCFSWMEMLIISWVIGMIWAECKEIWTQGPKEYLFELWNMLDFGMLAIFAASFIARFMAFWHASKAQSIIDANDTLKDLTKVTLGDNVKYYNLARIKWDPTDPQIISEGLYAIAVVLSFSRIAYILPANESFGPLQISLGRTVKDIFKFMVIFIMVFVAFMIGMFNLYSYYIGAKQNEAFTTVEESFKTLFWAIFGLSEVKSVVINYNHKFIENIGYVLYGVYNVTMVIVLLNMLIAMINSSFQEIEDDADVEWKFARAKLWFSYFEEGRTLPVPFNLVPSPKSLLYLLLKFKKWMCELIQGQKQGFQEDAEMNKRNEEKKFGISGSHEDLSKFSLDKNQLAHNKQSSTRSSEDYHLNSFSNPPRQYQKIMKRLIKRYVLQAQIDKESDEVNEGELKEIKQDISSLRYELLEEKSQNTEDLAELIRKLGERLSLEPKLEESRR

NC(=O)c1ccc(N2CCN(c3ncc(C(F)(F)F)cc3Cl)CC2)cc1
outcome [1]: inactive | outcome [2]: inactive | outcome [3]: inactive | outcome [4]: inactive | outcome [5]: inactive | outcome [6]: inactive | outcome [7]: inactive | outcome [8]: inactive | outcome [9]: inactive | outcome [10]: inactive | outcome [11]: inactive | outcome [12]: inactive | outcome [13]: inactive | outcome [14]: inactive | potentiation [15]: 11.9% (active) | outcome [16]: inactive | outcome [17]: inactive

COC(=O)c1ccccc1NC(=O)c1cnn2cccnc12
outcome [1]: inactive | outcome [2]: inactive | outcome [3]: inactive | potentiation [4]: 16% (active) | outcome [5]: inactive | outcome [6]: inactive | outcome [7]: inactive | outcome [8]: inactive | outcome [9]: inactive | outcome [10]: inactive | outcome [11]: inactive | outcome [12]: inactive | outcome [13]: inactive | outcome [14]: inactive | potentiation [15]: 40.2% (active) | outcome [16]: inactive | outcome [17]: inactive

CCN1CCN(c2nc(C)c3c(n2)CC(C)CC3=O)CC1 (stereo not given)
outcome [1]: inactive | outcome [2]: inactive | outcome [3]: inactive | outcome [4]: inactive | outcome [5]: inactive | outcome [6]: inactive | outcome [7]: inactive | outcome [8]: inactive | outcome [9]: inactive | outcome [10]: inactive | outcome [11]: inactive | outcome [12]: inactive | outcome [13]: inactive | outcome [14]: inactive | potentiation [15]: 8.12% (active) | outcome [16]: inactive | outcome [17]: inactive

O=C(c1coc2ccc(O)c(CN3CCOCC3)c12)C1CC1
outcome [1]: inactive | outcome [2]: inactive | outcome [3]: inactive | outcome [4]: inactive | outcome [5]: inactive | outcome [6]: inactive | outcome [7]: inactive | outcome [8]: inactive | outcome [9]: inactive | outcome [10]: inactive | outcome [11]: inactive | outcome [12]: inactive | outcome [13]: inactive | outcome [14]: inactive | outcome [15]: inactive | outcome [16]: inactive | outcome [17]: inactive

Cc1cc(N2CCCCC2)nc(NCc2ccccc2)n1
activation [1]: 66% (active) | outcome [2]: inactive | outcome [3]: inactive | outcome [4]: inactive | outcome [5]: inactive | outcome [6]: inactive | outcome [7]: inactive | outcome [8]: inactive | outcome [9]: inactive | outcome [10]: inactive | activation [11]: 68.5% (active) | outcome [12]: inactive | activation [13]: 19.4% (active) | outcome [14]: inactive | outcome [15]: inactive | activation [16]: 29.5% (active) | outcome [17]: inactive

Cc1cc(OCC(=O)N2CCCC2)cc(C)c1Cl
outcome [1]: inactive | outcome [2]: inactive | outcome [3]: inactive | outcome [4]: inactive | outcome [5]: inactive | outcome [6]: inactive | outcome [7]: inactive | outcome [8]: inactive | outcome [9]: inactive | outcome [10]: inactive | activation [11]: 38% (active) | outcome [12]: inactive | outcome [13]: inactive | outcome [14]: inactive | outcome [15]: inactive | outcome [16]: inactive | outcome [17]: inactive

Cc1ccc(Cn2c(=N)c(C(=O)NCC3CCCO3)cc3c(=O)n4ccccc4nc32)cc1 (stereo not given)
outcome [1]: inactive | outcome [2]: inactive | outcome [3]: inactive | potentiation [4]: 47% (active) | outcome [5]: inactive | outcome [6]: inactive | outcome [7]: inactive | outcome [8]: inactive | outcome [9]: inactive | outcome [10]: inactive | outcome [11]: inactive | outcome [12]: inactive | outcome [13]: inactive | outcome [14]: inactive | potentiation [15]: 19.2% (active) | outcome [16]: inactive | outcome [17]: inactive

CCCCn1c(N)c(N(CCOC)C(=O)c2ccc(-c3ccc(C(C)=O)cc3)o2)c(=O)[nH]c1=O
outcome [1]: inactive | outcome [2]: inactive | outcome [3]: inactive | outcome [4]: inactive | outcome [5]: inactive | outcome [6]: inactive | outcome [7]: inactive | outcome [8]: inactive | outcome [9]: inactive | outcome [10]: inactive | outcome [11]: inactive | outcome [12]: inactive | outcome [13]: inactive | outcome [14]: inactive | outcome [15]: inactive | outcome [16]: inactive | outcome [17]: inactive

CC(C)C(=O)N1CCN(c2ccccc2NC(=O)c2ccco2)CC1
outcome [1]: inactive | outcome [2]: inactive | outcome [3]: inactive | outcome [4]: inactive | inhibition [5]: 84% (active) | outcome [6]: inactive | outcome [7]: inactive | outcome [8]: inactive | outcome [9]: inactive | outcome [10]: inactive | outcome [11]: inactive | outcome [12]: inactive | outcome [13]: inactive | outcome [14]: inactive | outcome [15]: inactive | outcome [16]: inactive | outcome [17]: inactive

COc1ccc(Br)cc1CN1CCC(N2CCCC2)CC1
outcome [1]: inactive | outcome [2]: inactive | outcome [3]: inactive | outcome [4]: inactive | outcome [5]: inactive | outcome [6]: inactive | outcome [7]: inactive | outcome [8]: inactive | outcome [9]: inactive | outcome [10]: inactive | outcome [11]: inactive | outcome [12]: inactive | outcome [13]: inactive | outcome [14]: inactive | potentiation [15]: 13.5% (active) | outcome [16]: inactive | outcome [17]: inactive

Clc1cc(/C=N\NC2=NCCN2)cc(Cl)n1
outcome [1]: inactive | outcome [2]: inactive | outcome [3]: inactive | outcome [4]: inactive | outcome [5]: inactive | outcome [6]: inactive | outcome [7]: inactive | outcome [8]: inactive | outcome [9]: inactive | outcome [10]: inactive | outcome [11]: inactive | outcome [12]: inactive | outcome [13]: inactive | outcome [14]: inactive | outcome [15]: inactive | outcome [16]: inactive | outcome [17]: inactive

CC(C)CN(C(=O)COC(=O)COc1ccc2ccccc2c1)c1c(N)n(Cc2ccccc2)c(=O)[nH]c1=O
outcome [1]: inactive | outcome [2]: inactive | outcome [3]: inactive | outcome [4]: inactive | outcome [5]: inactive | outcome [6]: inactive | outcome [7]: inactive | outcome [8]: inactive | outcome [9]: inactive | outcome [10]: inactive | outcome [11]: inactive | outcome [12]: inactive | outcome [13]: inactive | outcome [14]: inactive | potentiation [15]: 14.7% (active) | outcome [16]: inactive | outcome [17]: inactive

CCNc1nc(NC(C)(C)C)nc(N2CCCC2)n1
outcome [1]: inactive | outcome [2]: inactive | outcome [3]: inactive | outcome [4]: inactive | inhibition [5]: 77% (active) | outcome [6]: inactive | outcome [7]: inactive | outcome [8]: inactive | outcome [9]: inactive | outcome [10]: inactive | outcome [11]: inactive | outcome [12]: inactive | outcome [13]: inactive | inhibition [14]: 41.2% (active) | outcome [15]: inactive | outcome [16]: inactive | outcome [17]: inactive

CCCCN(C)CCNC(=O)C1CCCN(S(=O)(=O)c2cccc3nsnc23)C1 (stereo not given)
outcome [1]: inactive | outcome [2]: inactive | potentiation [3]: 11% (active) | outcome [4]: inactive | outcome [5]: inactive | outcome [6]: inactive | outcome [7]: inactive | outcome [8]: inactive | outcome [9]: inactive | outcome [10]: inactive | outcome [11]: inactive | outcome [12]: inactive | outcome [13]: inactive | outcome [14]: inactive | potentiation [15]: 7.12% (active) | outcome [16]: inactive | outcome [17]: inactive

O=C(CNc1ccc(Br)cc1)c1ccc(O)cc1
outcome [1]: inactive | outcome [2]: inactive | outcome [3]: inactive | outcome [4]: inactive | inhibition [5]: 82% (active) | outcome [6]: inactive | outcome [7]: inactive | outcome [8]: inactive | outcome [9]: inactive | inhibition [10]: 60.5% (active) | outcome [11]: inactive | outcome [12]: inactive | outcome [13]: inactive | outcome [14]: inactive | outcome [15]: inactive | outcome [16]: inactive | outcome [17]: inactive
